# Laboratory results as given in ChEMBL document CHEMBL3988442, “University of Dundee, Small-Polar-MMV Screening Library” (2021).
# The campaign covered roughly 38,000 compounds. About 1,200 (3.2%) showed an effect of 50% or more. The median lay at about -58%. This is one part of a sample in which strong results are shown more often than they occur.
# System: Plasmodium falciparum
# Experiment: Calibr Malaria Delayed Death Assay SOP
# Assay type: functional, organism-based
# Design: scale not given: in the data most compounds retested in dose-response had high values
# Details: concentration 4.99e-06 (unit not given; other assays of the set use mol/L)
row,Compound,Percent Effect
1,NCC1(c2cccc(C(F)(F)F)c2)CCC1,23%
2,CS(=O)(=O)NCc1ncn2c1CN(C(=O)C1CCCCC1)CCC2,-51.87%
3,COCCNC(=O)c1cccnc1Oc1ccc(Cl)cc1,-11.3%
4,COc1ccccc1N1CCC(CNC(=O)CN2CSCC2=O)C1 (stereo unspecified),-74.71%
5,O=C(c1cccnc1SC/C=C/c1ccccc1)N1CCOCC(O)C1 (stereo unspecified),53.57%
6,COc1cccc(CN2CCCCCC2c2cccs2)c1O (stereo unspecified),1.572%
7,COCCN1CCC(CNC(=O)CCc2cc(F)ccc2F)C1 (stereo unspecified),-6.086%
8,COc1ccc(-c2c(C(C)C)nn3c(=N)c(C#N)n[nH]c23)cc1,-149.3%
9,O=C(O)Cn1ccc(=O)c2cc(Cl)ccc21,-122.9%
10,COc1ccc(OCCN(C)C(=O)c2ccc(OC)cc2O)cc1,-28.6%
11,CSCCN1C(=O)CC(C)(c2ccc(Br)cc2)C1=O (stereo unspecified),-78.64%
12,c1cc(-c2cscn2)cc(N2CCC(NCCc3cccs3)CC2)c1,23.18%
13,c1ccc(-c2nc3c(c(NCCn4ccnn4)n2)CCNCC3)nc1,6.036%
14,Cc1cc(NCCN)nc(-c2ccccc2O)n1,78.32%
15,Cc1nc(CN(C)C2CCN(Cc3nc4c(F)cccc4[nH]3)C2)no1 (stereo unspecified),-2.567%
16,COCCN1CCN(CCCS(C)(=O)=O)CC1C (stereo unspecified),-45.99%
17,O=C(NC1CC1)[C@H]1C[C@@H]2CCN(Cc3ccc4c(c3)OCO4)C[C@@H]2O1.O=C(O)C(F)(F)F,-22.11%
18,O=C(NCCN1CCCCC1)c1nc2ccccc2c(=O)[nH]1,-48.08%
19,Cc1c(C)n(CC(O)CN2CCC(O)CC2)c2c(Cl)cccc12 (stereo unspecified),43.5%
20,COCC1CCN(C(=O)c2cn(Cc3ccccc3F)nn2)CC1,-60.58%
21,CCCn1c(C)c(CC(=O)NCC(N)=O)c2c1CC(C)(C)CC2=O,-28.28%
22,CC(=O)N(C)c1nc(Cn2nnnc2C(C)C)cs1,-150.3%

row,Compound,Percent Effect
1,CC(=O)N1CCc2c(nc(-c3ccccn3)nc2N(C)CC(O)CO)C1 (stereo unspecified),-23.68%
2,O=C(Nc1cccnc1)N(Cc1ccccc1)C1CC1,-66.01%
3,Cc1c(C)n(CC(O)CN2CCOCC2)c2c(Cl)cccc12.Cl (stereo unspecified),-18.53%
4,CN(Cc1cc2n(n1)CCNC2)Cc1n[nH]c2c1CCCCC2,-6.476%
5,COc1cccc(CN2CCCCCC2c2cccc(F)c2)c1O (stereo unspecified),55.91%
6,CCN1CCN(c2ccc(F)cc2C(C)NCc2ccccn2)CC1 (stereo unspecified),85.11%
7,CN(CC1Cc2ccccc2CN1C)c1nc(N)nc2c1CCNCC2 (stereo unspecified),-16.74%
8,Cn1ccnc1CN1CCCN(C(=O)c2ccc3c(c2)OCO3)CC1,-109.5%
9,Cc1cc(S(=O)(=O)N2CCCc3ccccc32)sc1C(=O)O,-124.8%
10,Fc1ccccc1C1(CNC2CCOC3(CCOCC3)C2)CCCC1 (stereo unspecified),75.67%
11,Cc1c(C)n(CC(O)CN2CCC(C)CC2)c2c(Cl)cccc12 (stereo unspecified),82.43%
12,COc1c(CNCc2ccccc2Cn2cncn2)c(C)nn1C,-2.524%
13,NC(=O)N1CCC2(CCN(Cc3ccccn3)C2=O)C1.O=C(O)C(F)(F)F (stereo unspecified),-110.7%
14,O=C(c1cccnc1SCc1ccccc1)N1CCOCC1,-36.51%
15,CNS(=O)(=O)CCCN1CCCCCC1c1ccc(C)o1 (stereo unspecified),7.133%
16,Cc1nc(CC2CCN(C(=O)C(c3ccccc3C)N(C)C)CC2)no1 (stereo unspecified),-27.12%
17,C[C@]1(O)CN(Cc2cscn2)CC[C@@H]1Oc1cccc(F)c1,-10.93%
18,CN(Cc1ccccc1-n1cccn1)c1nc(N)nc2c1CCNCC2,-16.16%
19,Cc1cccc(N2CCOCC3(C2)CN(c2ccoc2)C(=O)CO3)n1.O=C(O)C(F)(F)F (stereo unspecified),65.62%
20,Cc1cnc(N2CC[C@@H]3OC(COCC(=O)N(C)C)CC[C@@H]32)nc1.O=C(O)C(F)(F)F (stereo partly specified),-36.79%
21,CCn1nc(CC(C)C)cc1C(=O)NCCCN1CCOCC1,-66.39%
22,COc1ccc(CCN)cc1-c1ccc(O)cc1,84.96%

row,Compound,Percent Effect
1,COc1ccc(-n2ccc(C(=O)NCCN3CCCC(C)C3)n2)cc1 (stereo unspecified),4.937%
2,CCN1CCC(NC(=O)CN2CCCC(NS(C)(=O)=O)C2)CC1 (stereo unspecified),-94.92%
3,O=C(C1CNCCO1)N1CCCC(c2ccccc2)(c2ccccc2)C1 (stereo unspecified),79.21%
4,COc1cccc(OC)c1-c1ccnc2cc(CC(=O)N(C)C)nn12,-114.9%
5,COc1ccccc1CC(C)CC(=O)O (stereo unspecified),-155.2%
6,CCc1n[nH]c(C2CN(C(=O)CCCn3cccn3)CCO2)n1 (stereo unspecified),-94.04%
7,CNC(=O)Cn1c(CO)cnc1SCc1ccccc1Cl,-84%
8,COCCNC(=O)N1CCCCC1CNC(=O)Nc1ccccc1 (stereo unspecified),-90.53%
9,CC(NCc1ccc(OCC(N)=O)cc1)c1ccc2c(c1)CCCC2 (stereo unspecified),72.97%
10,Cc1ccc(C(=O)N(Cc2cccnc2)C[C@@H]2CCC(=O)N2)s1,-86.25%
11,Cc1csc(CNC(=O)NCC(C)Cn2nc(C)cc2C)n1 (stereo unspecified),-114.8%
12,N#Cc1nc(COc2ccc3c(c2)OCO3)oc1NC1CC1,-68.74%
13,COc1cccc(CN(C)C(=O)CN2CC(n3nc(C)cc3C)C2)c1,62.45%
14,CCCS(=O)(=O)N1CCC2(CN(c3ccccc3)C(=O)CN2C)C1.O=C(O)C(F)(F)F (stereo unspecified),-40.82%
15,CN(Cc1ccsc1)c1nc(-c2ccccn2)nc2c1CCNCC2,79.12%
16,CNS(=O)(=O)CCCN1CCCC1c1cc(C)on1 (stereo unspecified),-107.9%
17,Cc1nn(C)cc1CN1CCCCCC1c1ccccc1Cl (stereo unspecified),-108.4%
18,CN1CCN(S(=O)(=O)c2ccc(Cl)c(Cl)c2)c2cnccc21,89.32%
19,O=S(=O)(NC[C@H]1C[C@@H]2CCN1C[C@@H]2CN1CCCC1)c1ccc(Cl)cc1,89.33%
20,O=C(c1cccnc1O)N(CCO)Cc1cc(Br)ccc1F,-29.02%
21,Cc1cccc(N2CCOCC3(C2)CN(c2ccccc2)C(=O)CO3)n1.O=C(O)C(F)(F)F (stereo unspecified),-64.15%
22,O=C(c1cccc2cn[nH]c12)N1CCCC1c1noc(C2CC2)n1 (stereo unspecified),-53.04%

row,Compound,Percent Effect
1,COc1ccccc1NCC(=O)NCc1scnc1C,-101.9%
2,O=C(O)C(F)(F)F.O=C1N(CC2CC2)CCC12CCN(c1ncccn1)CC2,4.695%
3,CN(Cc1ccsc1)C(=O)CNC(=O)N1CCc2ccccc2C1,-30.75%
4,Cc1ccc(C(C(=O)N2CCC(Cc3noc(C)n3)CC2)N(C)C)cc1 (stereo unspecified),25.87%
5,CC(C)N1CCC(CNC(=O)COc2ccc(F)cc2F)C1 (stereo unspecified),52.83%
6,CNS(=O)(=O)CC(=O)NC(C)Cc1ccccc1Br (stereo unspecified),-190.6%
7,O=C(NC[C@H]1C[C@@H]2CCN1C[C@@H]2CN1CCCCC1)Nc1ccccc1,-35.07%
8,CC(C)(CNC(=O)C1(c2cccc(Br)c2)CCOCC1)C(=O)O,-116.6%
9,CCn1ncc2c1C(COC)CN(Cc1nccs1)C2 (stereo unspecified),-17.13%
10,CN(Cc1cccnc1)C1CC2(CCN(C(=O)c3ccnnc3)CC2)C1,-29.79%
11,CCOC(=O)Cc1csc(NC(=O)c2cc(=O)c(OC)c[nH]2)n1,-55.6%
12,Cc1ncc(CN2CCCC2)c2cc(C(=O)c3ccc(Br)cc3)oc12.Cl,66.17%
13,CCOCC(=O)Nc1cccnc1-n1ccnc1C,-153.7%
14,O=C(Cc1ccsc1)N1Cc2nc(CN3CCCCC3)oc2C1.O=C(O)C(F)(F)F,-52.68%
15,COc1ccc(CN)c(OC(F)F)c1.Cl,-30.28%
16,CN(Cc1cccnc1)CC1CC12CCCC2 (stereo unspecified),-51.15%
17,NCC(=O)N1CCCCC1c1ccc(F)cc1 (stereo unspecified),85.19%
18,Fc1cccc(C2(CNC3CCSC3)CCOCC2)c1 (stereo unspecified),-47.45%
19,Cc1cccnc1CNC[C@H]1Cn2cc(-c3ccccc3)nc2CO1,30.07%
20,CN(C)CCn1c2c(ccc1=O)CCN(C(=O)c1ccoc1)CC2.O=C(O)C(F)(F)F,-90.05%
21,CN(Cc1ccc2c(c1)OCCO2)Cn1nc(C(C)(C)C)ccc1=O,-39.48%
22,Cc1ccc(S(=O)(=O)N2CCN(C)c3ccncc32)cc1F,60.6%

row,Compound,Percent Effect
1,Cc1nnc(NC(=O)NCc2ccc(OC3CCCC3)nc2)s1,2.114%
2,C[C@]1(O)CCN(Cc2cccnc2)C[C@@H]1Oc1cccc(F)c1,9.643%
3,CCCNc1ncc(-c2cc(C3CC3)nc(N)c2C#N)cn1,54.19%
4,CN1CCC2(CCCN(S(=O)(=O)c3ccc(-c4cnco4)s3)C2)C1 (stereo unspecified),50.7%
5,Cc1cnc(CN(C)Cc2cc3c(cc2OC(F)F)OCO3)o1,-25.68%
6,Cc1ccsc1CN(C)Cn1nccc1-c1cccnc1,-75.2%
7,CCOC(=O)Cn1ccc(NC(=O)Cc2ccccc2F)n1,-129.4%
8,CC1(C)CC(N(Cc2cccnc2)Cc2cccc(F)c2)CC(C)(C)N1.O=C(O)CC(O)(CC(=O)O)C(=O)O,75.47%
9,Cc1ccc2nc(CN(C)Cc3[nH]nc4c3CCC4)[nH]c2c1C,36.38%
10,CN(C)c1nc2sc(C(=O)N3CCNC(=O)CC3)cc2s1,-35.45%
11,CC(C)Oc1ccc(C(=O)N2CCCC2c2cnn(C)c2)cn1 (stereo unspecified),-40.89%
12,Cc1c(C(=O)NCC2CCN(C)C2)n(C)c2c(C)cccc12 (stereo unspecified),8.044%
13,CC1(C)CC(N(Cc2cccnc2)Cc2cccnc2)CC(C)(C)N1.O=C(O)CC(O)(CC(=O)O)C(=O)O,-10.22%
14,CCSc1ncc(-c2cc(C3CCC3)nc(N)c2C#N)cn1,-33.43%
15,CC(NCc1ccccn1)c1cc2c(cc1Br)OCCO2 (stereo unspecified),22.3%
16,CN(C)c1ccc(C(=O)NCc2csc(Br)c2)cn1,-36.5%
17,CCn1ncc2c1C(COC)CN(Cc1ccc(C)o1)C2 (stereo unspecified),-90.58%
18,Cc1nc2ccccc2n1Cc1cc(C(=O)N(C)C2CCOC2)n[nH]1 (stereo unspecified),-89.66%
